Experimental data as given in the supplement of paper PMC6555819.

System: VDR:RXRa (NR concentration 270 nM, RXRa partner concentration 90 nM)
Assay: PBM binding z-score (relative to random genomic background probes); higher = stronger binding; sequences stand for … in GC…GCGATTGACAGCGTAGAATGAAGG
Experimental: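 Protein-binding microarray (Agilent 4x180K custom design, double-stranded 60-nt probes: 5' GC cap, 34-nt variable region, 24-nt constant primer region; full probe sequence given). Purified or IVT nuclear receptor:RXRα heterodimers (3:1 NR:RXRα, mostly 270:90 nM) or homodimers were incubated for 1 h in PBS with 2% milk and no ligand, then detected with Alexa488 antibodies. Fluorescence from o1-orientation probes (~5 replicates averaged) was converted to z-scores against 500 random hg19 background probes. Variable regions are seed direct-repeat (DR0–DR5) sites, all their single-nucleotide variants and half-site ablations.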

Row | Sequence | PBM binding z-score
1 | CCTACTGGGCCATCCAGAGGTCATTGATCATATG | 4.12
2 | CGTCCTAGGTCAGCAGGTCAGTGAAAGCGACGTG | 2.07
3 | ATCTCTAGGTAAAGATAGTACAGTGAATGCAAAT | 0.325
4 | GGAATGAGGGCATTCGAGTTGATAGCATGGCGAT | 3.45
5 | TCTAGCAGGCGAGAGGGTCACTCAAGAGGTACGG | 1.49
6 | TCGAGTAGGTAAGGGGCATTCAGAATGGCGTCGA | 0.0857
7 | CCTACTTGGTCAAGGTCACACACGCTATAGGTAC | 3.97
8 | ATCGAAAGGACGAGGTGAGTATAGAGAAAGGGAA | -0.203
9 | CGGCCTAGGTCAGGGCCAGTATAGGAGGAACGTT | 0.12
10 | ATACCACGGTGATCGTGAGGTCGTTGATACTAAC | 1.93
11 | TCATATAGGTAAATAGGTGAAAGTCCGTAAGTTA | 1.25
12 | CCTCGGCGGACAACAGGAGGTCAGAGCTGCCAGA | 0.818
13 | TCTCGGAGGGCACGAAAGGTCAGAGCTCGACATC | 4.66
14 | CTCGAAAGGTCGGTTGAGGAGAGTATACGGATAA | 0.954
15 | CCGAGTAGGTTATGGGGCACTCAGGCAACGGTGA | -0.0808
16 | CAGCCTAGGTCAGGTCCAGTATAGGAGGAACGTT | 0.304
17 | TGTCAAAGTTAAAAGGTAACGTAAGTATCCACAC | 0.375
18 | TTGCCTAGGTCATGGGCCAGTATACCACGCGAAC | 2.21
19 | CCTTCCGGGTCACTCCAGGTTATAGCATCGGAGT | 4.21
20 | CCTACTGGGCCAAAAAGGTCATGGATGCCGATAA | 4.54

Row | Sequence | PBM binding z-score
21 | GCTAGTTAGTCAGTAAAAGGTCACACACCGGTCG | 3.78
22 | CGAACTAGGTCAAGGACAGTTAATCTCCGCACGC | 1.6
23 | ATCTCTAGGTAAAAGTTCAGTGCATCCCGAGGAT | 1.69
24 | GCTGCTAGATCAGGTTGGTCAGCTAACGGGTACG | -0.639
25 | TCTAGTTGGTCACGGAGATCACACACGACGGGTA | 0.966
26 | ATATGTAGGTTAAGGGTCATTCCGGTTGGTTCGC | 5.11
27 | ACCGAAAGGTCGAGGTGAGTATAGAGAAAGGGAA | 2.82
28 | TTACCAAGGTGAAGGTGGTTGATCCCTCTGTAGA | 0.0919
29 | TCGAGTAGGTTACCAATGGGTCATTCAGCTTTCT | 1.85
30 | CCTAGTTGGTCAGGAGGTCACTCACCGGATATGA | 3.4
31 | AGAATGAGGTTGAGATCAGGGAAACAGAATACAT | 0.141
32 | CCGACTGGGGCAAAGGTTACCAGACTCAGTACGA | 1.64
33 | TCTCGGAGGACACGAAAGGTTAGAGCTCGACATC | 0.803
34 | CATGCTAGGTCAATGGTCAGCTAAAGCAGCTCGC | 1.06
35 | ATCTCTAGGTAACCACGTTCAGTGAATGCCGAAC | 0.175
36 | ACTAGCAGGACAAGTTTGGGTCACTCAAACAAAG | 0.698
37 | CAAACTAGGTCAAGTGGTCAAAGTCCGCTTCCCG | 2.52
38 | CCTGACGGGTCACGAGGTTATAGCACGACGAGCG | 4.62
39 | TGAATGATGTTATAAGATCAGGGAACGTTGCAAA | -0.175
40 | ATCTGTAGGTAAAGTTCAGTGAAAGATCGATAGA | 1.24
